This is a sample that favours compounds with a hit; in the whole collection about 12% have one here.
G9a block – qHTS Assay for Inhibitors of Histone Lysine Methyltransferase G9a. Histone-lysine N-methyltransferase EHMT2 (Homo sapiens), Q96KQ7. G9a H3K9 monomethylation, AlphaScreen, 2 h. Potency, µM (series often up to 102 µM), for the others: at the top dose activity, negative = inhibition, hits mostly inhibitors. hit rate 8.8% among 350,000. AID 504332, 2011; also: % is scaled to controls: 0 for no effect and ±100 for the full control effect; nearly all actives have a fitted effect of over 75% in size
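Readings reflect AlphaScreen signal from monomethyl-H3K9 antibody detection. HMT at 20 nM; substrate b-H3K9 500 nM; cofactor SAM 20 uM; 2 h RT reaction; compounds tested as titrations in qHTS with 15 min preincubation.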
L3MBTL1 block – qHTS Assay for the Inhibitors of L3MBTL1; hit rate 0.66% among 230,000; Potency, µM (top dose mostly 57.1 µM), for inactives: at the top dose activity, negative = inhibition, actives largely listed as inhibitors; Lethal(3)malignant brain tumor-like protein 1 (Homo sapiens), Q9Y468; AlphaScreen L3MBTL1–H3K9me1 peptide binding; also: % is scaled to controls: 0 for no effect and ±100 for the full control effect; nearly all actives have a fitted effect of over 60% in size
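Displacement of a biotinylated histone H3(1-15) peptide monomethylated at Lys9 (75 nM) from L3MBTL1 (50 nM) was measured by AlphaScreen after a 30 min room-temperature compound incubation; cefsulodin titration served as intraplate control.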
HP1b binding inh – HTS for Inhibitors of HP1-beta Chromodomain Interactions with Methylated Histone Tails. AlphaScreen HP1-beta / biotin-H3K9me3 peptide binding. Chromobox protein homolog 1 (Homo sapiens), P83916. hit rate 0.56% among 390,000. Potency, µM (titrated, usually from 114 µM), for inactives: at the top dose activity change, negative = inhibition, hits mostly inhibitors; also: nearly all actives have a fitted effect of over 70% in size
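Compound inhibition of the preformed complex between 50 nM HP1-beta and 50 nM biotinylated H3K9me3 peptide was read by AlphaScreen. Buffer was PBS pH 7.4 with 0.01% Tween-20. Incubations ran 30 min at room temperature, with 10 ug/mL donor/acceptor beads.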
JMJD2A Tudor – qHTS Assay for Inhibitors of JMJD2A-Tudor Domain | Lysine-specific demethylase 4A (Homo sapiens), O75164 | AlphaScreen JMJD2A-Tudor / H3K4me3 peptide binding | Potency, µM (series often up to 114 µM), for the others: at the highest dose activity change, negative = inhibition, usual class: inhibitors | hit rate 4.4% among 390,000; also: % is scaled to controls: 0 for no effect and ±100 for the full control effect; nearly all actives have a fitted effect of over 50% in size
Sfp PPTase inh – qHTS Assay for Inhibitors of Bacillus subtilis Sfp phosphopantetheinyl transferase (PPTase); Biochemical Sfp PPTase activity, qHTS; Potency, µM, for the others: largest response in the series, negative = inhibition, usual class: inhibitors; hit rate 3.5% among 310,000; AID 1490, 2009;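 also: the enzyme is Sfp with the accession as filed and its product quenches rhodamine fluorescence; 0% = enzyme reaction without inhibitor and -100% = no enzyme wells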
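Reaction rates are the 30-min fluorescence difference (ex 525, em 598 nm) in wells containing 15 nM Sfp, 5 uM rhodamine-CoA and 12.5 uM BHQ-2-YbbR at pH 7.6 with 10 mM MgCl2.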
BAZ2B inh – qHTS Assay for Inhibitors of BAZ2B | AlphaScreen BAZ2B-H3K14Ac peptide displacement | Potency, µM (series often up to 114 µM), for inactives: at the highest dose activity change, negative = inhibition, hits mostly inhibitors | hit rate 4.4% among 360,000 | AID 504333, 2011; also: % is scaled to controls: 0 for no effect and ±100 for the full control effect; nearly all actives have a fitted effect of over 60% in size
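In this displacement format the biotinylated H3(5-23) peptide acetylated at Lys14 serves as ligand at 50 nM, with BAZ2B at 50 nM in PBS pH 7.4 containing 0.01% Tween-20. Donor and acceptor beads are 10 ug/mL final.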
* hit, by the source's call; ? = inconclusive; / = not tested or not shown; [ ] = another dose, or the depositor's remark. Calls follow the shape of the dose curve; as a rule, active = well fitted curve in the direction sought with a large enough effect; inconclusive = small, poorly fitted or top-dose-only effect, or another doubt; inactive = no such curve, though single readings can be large; an effect the other way counts as inactive or inconclusive. Potency is read from the fitted curve at half-maximal effect.

SMILES	G9a block	L3MBTL1 block	HP1b binding inh	JMJD2A Tudor	Sfp PPTase inh	BAZ2B inh
CCCn1c2ccccc2c2cnn(CC(=O)NCCCN(Cc3ccccc3)C(C)C)c(=O)c21	-2%[59 µM]	/	12%	-9%	/	-4%
COc1cc2c(cc1OC)C(C(=O)c1ccc(OC)c(OC)c1O)=NCC2	/	/	/	/	-2%	/
Cc1nc2sc3c(c2c(=O)o1)CCCC3	45µM*	0%	15%	-24%	40µM*	-31%
CCN1C(=O)C2(c3ccccc31)c1c(oc3ccc(F)cc3c1=O)C(=O)N2CCCOC (configuration not stated)	-3%[59 µM]	/	36%	-3%	/	-9%
COc1ccccc1N1C(=O)CC(Sc2nc(C)cc(C)n2)C1=O (configuration not stated)	-6%[59 µM]	6%[11.4 µM]	32%	-16%	13%	2%
O=C(CSS(=O)(=O)O)N1CCN(C(=O)c2ccoc2)CC1	20µM*	/	47%	-8%	16µM*	0%
COC(=O)C1=C(C(=O)OC)SC2(S1)C(C(=O)OC)=C(C(=O)OC)SC1=C2c2cc(C)ccc2NC1(C)C	?	/	-81%	56µM*	2.8µM*	?
CC(C)c1ccc(S(=O)(=O)N2CCC(n3c(C(F)(F)F)nc4cccnc43)CC2)cc1	1%[59 µM]	/	16%	-26%	/	-16%
Clc1cccc(CNCCCSc2nnnn2-c2ccccc2)c1	-4%[59 µM]	/	40%	-28%	/	1%
Cc1cc(=O)oc2cc(OCC(=O)Nc3nnc(C(C)C)s3)ccc12	45µM*	/	16%	-15%	-3%	-9%
Cc1ccc(-n2c([S-])c(C(=O)Nc3ccc(OC(F)F)cc3)[n+]3ccc(C(=O)NCCO)cc23)cc1C	10µM*	-3%	10%	-10%	?	-37%
Cc1cnc(C(=O)Nc2nnc(C)s2)cn1	2µM*	9%	33%	1.1µM*	79µM*	?
COc1cccc2c1C1COC3C4CC(C(=O)O)C(C(C2)N13)N4C (configuration not stated)	/	/	22%	13µM*	/	/
CCOC(=O)C1=C(C)NC(=S)NC1c1ccc(-c2ccc(Cl)cc2)o1 (configuration not stated)	?	-10%	17%	-35%	14µM*	-37%
CC1CCCN(CCOc2cccc(Oc3ccccc3)c2)C1 (configuration not stated)	8.9µM*	-2%	?	22µM*	-13%	56µM*
CCc1nnc(N/N=C/c2c(Cl)cccc2Cl)n1N	-7%	-4%	27%	-31%	-17%	-4%
Cc1ccc(NC(=O)CSc2cn(CC(=O)N3CCOCC3)c3ccccc23)cc1Cl	-29%[59 µM]	/	11%	-22%	/	?
CC1=CC2=NC(=O)/C(=C\c3ccc(-c4ccc(Cl)cc4)o3)C(=N)N2O1	-11%	0%	/	/	-3%	5%
Cc1ccc(/C=N/N2CCN(C3c4ccccc4-c4ccccc43)CC2)s1	79µM*	-12%	-9%	-34%	17%	-11%
CC1CCC(C(C)C)C(OC(=O)CSc2nccc(=O)[nH]2)C1 (configuration not stated)	7%	/	26%	2%	-18%	-2%
O=C(Nc1ccccc1C(=O)Nc1ccccc1)c1ccco1	12%	/	-19%	-10%	18%	-2%
O=C1C(=O)c2c(C(=O)c3ccccc3)coc2-c2ccccc21	45µM*	/	-18%	-29%	56µM*	?
COC(=O)C1=C(C(=O)OC)[C@@H]2N(C)c3ccc(OC)cc3[C@@]23C[C@@H](C(=O)OC)N(C(=O)C2CCC2)C3=N1	?	/	?	25µM*	10%	11µM*
CC(C)(C)c1ccc(CSc2nnc(-c3ccccn3)n2Cc2ccco2)cc1	-5%[12.7 µM]	/	21%	-23%	32µM*	?
C=CC[n+]1c(C)csc1Nc1ccc(C(=O)O)cc1	?	10%	46%	-14%	-9%	?
SMILES	G9a block	L3MBTL1 block	HP1b binding inh	JMJD2A Tudor	Sfp PPTase inh	BAZ2B inh
COc1ccc2cc(C(c3nnnn3Cc3ccc(F)cc3)N3CCCCCC3)c(=O)[nH]c2c1 (configuration not stated)	?	/	29%	-26%	18µM*	42%
CCc1ccc(C2CC(=O)Nc3cc4c(cc32)OCO4)cc1 (configuration not stated)	?	/	5%	-22%	/	-12%
CC(=O)c1ccc(NC(=O)C2=CC(c3ccc4c(c3)OCO4)=NS(=O)(=O)N2C)cc1	-3%[59 µM]	/	43%	18%	12%	-27%
COc1ccc(N2CCN(C(=O)c3cccc(NC(=O)c4nsc5ccccc45)c3)CC2)cc1	10µM*	/	?	?	/	7.9µM*
CCc1ccccc1Nc1nn2c(=O)c3ccc(C(=O)NCCCOC(C)C)cc3nc2s1	-8%[12.7 µM]	8%	16%	-1%	/	2%
O=C1CSC(c2ccc(Cl)cc2)N1C1CCCCC1 (configuration not stated)	13%[59 µM]	/	30%	3%	9%	7%
CCOC(=O)c1c(NC(=O)c2ccc(Br)o2)sc(C)c1CC	216%	38%	184%	77%	?	90%
COc1cccc(NC(=O)CSCc2cc(=O)n3nc(C4CC4)sc3n2)c1	-8%	/	44%	-24%	9%	-14%
COc1ccc(C(=O)NC(=S)Nc2cccnc2)cc1OC	50µM*	5%	13%	-14%	-22%	-34%
COc1ccc(NC(C)=O)cc1NC(=O)c1cccc(S(=O)(=O)N2CCN(Cc3ccccc3)CC2)c1	-1%[0.501 µM]	-11%	7%	-26%	/	-6%
COc1ccccc1N1CCN(C(=O)c2cnn(-c3ccc(C)c(C)c3)c2C2CCN(C(=O)OC(C)(C)C)CC2)CC1	?	/	12%	-35%	/	-22%[57.1 µM]
Nc1ncnc2c1nc(Sc1ccc(Cl)cc1)n2[C@H]1O[C@@H]2COP(=O)(O)O[C@H]2[C@@H]1O	24%[12.7 µM]	/	/	/	/	/
CNc1ccc(Br)cc(C(=O)/C=C/c2ccc(OC)cc2OC)c1=O	7.9µM*	?	?	32µM*	?	32µM*
O=C(O)CN1C(=O)/C(=C\c2cccc(OCc3ccc(Cl)cc3Cl)c2)SC1=S	/	-14%	?	50µM*	79µM*	79µM*
CCc1nnc(N/N=C/c2cccs2)n1N	50µM*	-14%	35%	-12%	?	-6%

Source: PubChem
